Shown are actives, neighbours in structure and some others; about 3.3% of the full set was active somewhere.
Mcl1 Bid PPI = Mcl-1/Bid interaction inhibition; inhibition, % at 21.7 µM; AID 1021; Q07820; 220,000 compounds, 0.97% hits; TR-FRET Mcl-1/Bid-Dy647 peptide binding, 1536-well;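 active = compounds that cut the binding signal by more than half at the single screening dose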;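 also: His-tagged Mcl-1 with europium anti-His antibody binding Bid BH3 peptide; 0% = Mcl-1 plus peptide wells and 100% = peptide-only wells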
14-3-3 Bad inh = disrupts binding of bovine 14-3-3 zeta to phospho-Bad peptide; TR-FRET 14-3-3zeta/Dy647-pBad peptide displacement, 1 h; inhibition, % at 21.7 µM; 220,000 compounds, 0.71% hits; AID 781;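 active = inhibition above about 70%, limit read from the data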;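 also: 0% = full 14-3-3 plus peptide FRET controls and 100% = background without 14-3-3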
eIF4E-4G inh = eIF4E/eIF4G interaction inhibition in translation initiation. P63073+Q04637. TR-FRET eIF4E-eIF4GI(517-606) binding, 2 h. 220,000 compounds, 0.37% hits. inhibition, % at 21.7 µM;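 also: 0% = full FRET control wells and 100% = background wells lacking eIF4GI fragment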
Mcl1-Noxa inh = disrupts binding of human Mcl-1 to Noxa peptide; AID 1022; 220,000 compounds, 1.5% hits; inhibition, % at 21.7 µM; TR-FRET Mcl-1/Noxa peptide binding, 2 h; Q07820;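 active = compounds that cut the protein-peptide binding signal by more than 50% relative to plate controls in a single-dose test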;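 also: His-tagged Mcl-1 with rhodamine Noxa BH3 peptide and terbium anti-His antibody; 0% = Mcl-1 plus Noxa peptide wells and 100% = peptide-only wells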
p47phox inh = inhibitors of human p47phox binding; P14598; p47phox/p22phox peptide binding, fluorescence polarization, 2 h; inhibition, % at 24.7 µM; 220,000 compounds, 0.53% hits; AID 1274;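 also: 0% = p47phox with labelled peptide and 100% = labelled peptide alone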
Mcl-1 Bim block = disrupts Bim peptide binding to human Mcl-1 | Q07820 | Bead-based flow cytometry, Bim peptide-Mcl-1 binding | inhibition, % at 10 µM | 190,000 compounds, 0.1% hits; in the data active = inhibition above about 40%;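 also: 0% = no compound tracer wells and 100% = peptide blocker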
* hit, by the source's call; . = no result given; [ ] = dose if it differs, or a comment.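 The calls were made as follows, unless noted: active = inhibition above about 30% (limit read from the data); inactive = the rest.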

SMILES	Mcl1 Bid PPI	14-3-3 Bad inh	eIF4E-4G inh	Mcl1-Noxa inh	p47phox inh	Mcl-1 Bim block
O=C(NC(=S)Nc1ccc(CN2CCOCC2)cc1)c1ccc2c(c1)OCCO2	-64	0	-2	34	-6	.
Cc1cc(C)c2nc(C(F)(F)F)nc(N3CC(C)OC(C)C3)c2c1 (centres undefined)	-12	23	5	-7	45*	-6
CN(C)CCCN(C(=O)c1ccc(N2C(=O)CCC2=O)cc1)c1nc2c(F)cccc2s1	8	12	-2	38	3	-1
CCOC(=O)Cn1c(=O)oc2cc(S(=O)(=O)NCc3cccs3)ccc21	-5	-5	54*[fluorescence artefact?]	9	-5	-2
Cc1cccc(Nc2sc(C(=O)c3cc4cc(Cl)ccc4o3)c(N)c2C#N)c1	66*	67	4	68*	6	.
COc1ccc(N2CSC3=C(C#N)C(c4cc(OC)c(OC)cc4OC)CC(=O)N3C2)c(OC)c1 (centres undefined)	-44	-1	2	21	33*	-3
Cc1[nH]c(=O)[nH]c(=O)c1S(=O)(=O)NCCc1ccc(S(N)(=O)=O)cc1	-14	-12	-2	58*	-6	0
Cc1cc(C)c(S(=O)(=O)N(C)CC(=O)N2CCCCC2)c(C)c1	-18	6	2	-15	-9	-1
Cc1ccc(-c2nc3ccccc3[nH]2)cc1NC(=O)c1ccc2c(c1)OCO2	-1	-4	-9	22	-10	-3
COc1ccc(C2c3cc(OC)c(OC)cc3CCN2S(C)(=O)=O)cc1OC (centres undefined)	-6	1	42*	1	-10	0
Cc1cccc(N2C(S)=C(C#N)C(=O)NC2c2ccco2)c1 (centres undefined)	-21	-7	3	29	3	-1
O=C(c1ccco1)N1CCN(Cc2cccc(F)c2)CC1	22	73*	1	32	-5	1
Clc1ccccc1-c1nnc(-c2ccc3c(c2)OCO3)o1	-5	-5	4	4	-1	-2
CN(C)c1ccc(-c2n[nH]c(=S)n2-c2ccccc2)cc1	-36	-2	-8	51*	-9	-3
CCOc1cc(/C=N\Nc2ncc(F)c(N3CCOCC3)n2)ccc1Oc1nc(Cl)ncc1F	-33	7	2	-6	-5	.
Cc1ccc2nc(/C(C#N)=C\c3ccc(Oc4ccc([N+](=O)[O-])cn4)cc3)[nH]c2c1	17	-1	1	-14	-69	-3
Cc1ccc(O)c(C(=O)c2cnn(C(=O)COc3ccccc3C#N)c2)c1	18	31	9	31	32*	.
O=c1cc(-c2ccccc2)oc2cc(OCc3ccccc3)cc(O)c12	-15	11	0	10	-14	1
Cc1csc2c(N3CCN(C(=O)c4ccc(C(C)(C)C)cc4)CC3)ncnc12	3	-4	0	0	-8	.
COc1ccc2nc(SCC(=O)NC(C)C)[nH]c2c1	0	80*	6	1	-4	0
CCn1c(C)cc(/C=C2/NC(=O)N(CC(=O)Nc3cccc(C)c3)C2=O)c1C	85*	37	9	54*	59*	-4
COc1cc(C2NC(=S)NC(C)=C2C(=O)Nc2cc(C)cc(C)c2)ccc1O (centres undefined)	-151	-2	0	2	0	.
COc1cc(C(c2nnnn2C(C)(C)C)N2CCN(c3nc4ccccc4s3)CC2)ccc1O (centres undefined)	4	-10	3	73*	-1	10
Cc1nnc(SCC(=O)Nc2nc(-c3ccccc3)cs2)n1N	-20	1	-8	5	-75	-1
CN1CCN(c2ccccc2NC(=O)c2cc(Br)ccc2Cl)CC1	-50	-3	-5	17	-7	-5
SMILES	Mcl1 Bid PPI	14-3-3 Bad inh	eIF4E-4G inh	Mcl1-Noxa inh	p47phox inh	Mcl-1 Bim block
CCCCCCCCCCCCS(=O)(=O)CCC(=O)O	5	6	6	11	-10	.
O=C(OCc1cc(=O)n2c(n1)sc1ccccc12)c1ccc(O)cc1O	-15	16	33*	41	-149	0
COc1cc(/C=C2/SC(=Nc3ccc(O)cc3)NC2=O)cc(OC)c1O	-51	1	6	51*	-123	15
C/C(=N\NC(=O)c1c(Cl)c(C)nn1C)c1cccc(NC(=O)COc2ccccc2)c1	60*	20	0	-65	15	4
COc1ccc(C(=O)C2CCCN(Cc3cn[nH]c3-c3ccc(F)cc3)C2)cc1OC (centres undefined)	96*	-13	-2	5	2	-4
C(=N\N1CCN(Cc2ccccc2)CC1)/c1ccccc1	-73	4	-2	-5	-1	.
Cc1ccc(-c2cc3ncc(C#N)c(N)n3n2)cc1	-16	-5	-3	-33	-20	-4
Nc1cc(S(=O)(=O)N2CCCCC2)ccc1Oc1ccccc1	-36	-8	-5	-3	-13	0
N#Cc1nc(-c2ccc(OCc3ccccc3)cc2)oc1N1CCC(C(N)=O)CC1	24	20	-22	16	55*	1
O=C1CS/C(=N\C(=O)N2c3ccccc3Sc3ccccc32)N1	0	-8	1	69*	-58	-1
CCCCCc1nnc(NC(=O)Cc2cccs2)s1	7	-11	-1	67*	-37	0
O=C1COc2ccc(N3C(=O)C=CC3=O)cc2N1	-35	-1	2	57*	-3	-3
C/C(N)=C(/C#N)C(=O)CSc1nnc(-c2ccc3c(c2)OCO3)o1	-32	8	-3	19	42*	1
OCCC1CN(Cc2ccccc2OC2CCCC2)CCN1Cc1ccsc1 (centres undefined)	-5	-13	-1	5	-3	0
COC(=O)c1nc(N)sc1C	-21	-10	4	6	-1	-1
COc1cccc2c1C(=O)c1c(O)c3c(c(O)c1C2=O)C[C@@](O)(C(=O)CO)C[C@@H]3O[C@H]1C[C@H](N)[C@H](O)[C@H](C)O1	10	96*[fluorescence artefact?]	50*[fluorescence artefact?]	60*	-253	34
CCOc1ccc2[nH]c(=O)c(C(c3nnnn3Cc3ccco3)N3CCN(C)CC3)cc2c1 (centres undefined)	-29	0	-2	8	-4	-2
O=C(CSc1ccc2ccccc2n1)Nc1nsc(-c2ccc(Cl)cc2)n1	61*	52	6	19	19	-270
COC(=O)C1=C(C)C(c2ccc(OC)cc2)NC(=O)N1 (centres undefined)	-7	-5	3	14	-7	0
O=C1/C(=C/c2ccc(O)c(O)c2)SC(=S)N1Nc1ccccc1	-27	8	7	60*	-164	5
Cc1cc(=O)[nH]c(-c2ccccc2OC(F)(F)F)n1	49	-5	2	6	-10	.
COc1ccccc1NC(=O)c1c(N=Cc2cccc([N+](=O)[O-])c2)cnn1C	-4	-2	46*	8	2	.

Bioassay records as filed in PubChem.
